Data published in PMC7862700, “An all-to-all approach to the identification of sequence-specific readers for epigenetic DNA modifications on cytosine”.

Key:
Assay in all cases: DAPPL (digital affinity profiling via proximity ligation, sequencing); 10 mM Tris-HCl pH 7.5, 50 mM NaCl, 1 mM DTT, 4% glycerol, room temperature, 30 min; GST-TFs on glutathione beads, 16-mer random dsDNA library, 0.1% formaldehyde crosslink after washing; high values mean tight binding
[1] = target: T1, FLI1 (Homo sapiens, UniProt Q01543 1-452); details: protein: recombinant; tags: N-terminal GST; dsDNA, one strand shown
T1 sequence: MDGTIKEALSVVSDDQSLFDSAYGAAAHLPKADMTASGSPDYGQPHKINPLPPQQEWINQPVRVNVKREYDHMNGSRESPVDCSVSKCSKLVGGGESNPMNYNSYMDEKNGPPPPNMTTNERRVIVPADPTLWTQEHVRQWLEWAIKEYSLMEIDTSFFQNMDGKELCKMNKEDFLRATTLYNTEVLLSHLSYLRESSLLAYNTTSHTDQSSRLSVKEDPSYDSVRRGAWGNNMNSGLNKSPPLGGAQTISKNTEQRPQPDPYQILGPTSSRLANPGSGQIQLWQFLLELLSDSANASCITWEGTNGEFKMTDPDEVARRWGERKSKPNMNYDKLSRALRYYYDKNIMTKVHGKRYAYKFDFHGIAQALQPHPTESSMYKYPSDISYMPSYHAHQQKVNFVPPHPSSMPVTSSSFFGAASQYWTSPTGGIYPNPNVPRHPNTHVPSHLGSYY
Procedure, shortened: (§1)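 GST fusions of human transcription factors were expressed in yeast and captured with glutathione beads. Once given DNA barcodes and pooled alongside a tag-only sample, they were incubated for 30 min at room temperature with 200 nmole of a random double-stranded 16-mer DNA library in Tris/NaCl/DTT/glycerol buffer, then washed, crosslinked (0.1% formaldehyde), proximity-ligated, PCR-amplified and sequenced on an Illumina NextSeq500. The binding signal of each hexamer is its read frequency for a factor divided by its frequency for the tag-only sample.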

[2] = target: T2, ELK1 (Homo sapiens, UniProt P19419 1-428); details: protein: recombinant; tags: N-terminal GST; dsDNA, one strand shown
T2 sequence: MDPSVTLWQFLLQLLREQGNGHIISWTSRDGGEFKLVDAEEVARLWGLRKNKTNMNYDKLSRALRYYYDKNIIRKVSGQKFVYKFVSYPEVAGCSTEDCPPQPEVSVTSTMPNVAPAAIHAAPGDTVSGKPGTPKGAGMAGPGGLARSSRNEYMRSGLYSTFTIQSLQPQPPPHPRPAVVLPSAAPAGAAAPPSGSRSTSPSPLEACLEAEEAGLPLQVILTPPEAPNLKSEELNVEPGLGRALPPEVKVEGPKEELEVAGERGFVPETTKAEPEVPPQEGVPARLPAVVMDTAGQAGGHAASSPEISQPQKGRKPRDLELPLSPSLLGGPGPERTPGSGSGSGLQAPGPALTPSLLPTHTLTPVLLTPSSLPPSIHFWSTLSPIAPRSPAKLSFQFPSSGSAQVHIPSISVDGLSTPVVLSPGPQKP
Procedure, shortened: as §1

[3] = target: T3, GABPA (Homo sapiens, UniProt Q06546 1-454); details: protein: recombinant; tags: N-terminal GST; dsDNA, one strand shown
T3 sequence: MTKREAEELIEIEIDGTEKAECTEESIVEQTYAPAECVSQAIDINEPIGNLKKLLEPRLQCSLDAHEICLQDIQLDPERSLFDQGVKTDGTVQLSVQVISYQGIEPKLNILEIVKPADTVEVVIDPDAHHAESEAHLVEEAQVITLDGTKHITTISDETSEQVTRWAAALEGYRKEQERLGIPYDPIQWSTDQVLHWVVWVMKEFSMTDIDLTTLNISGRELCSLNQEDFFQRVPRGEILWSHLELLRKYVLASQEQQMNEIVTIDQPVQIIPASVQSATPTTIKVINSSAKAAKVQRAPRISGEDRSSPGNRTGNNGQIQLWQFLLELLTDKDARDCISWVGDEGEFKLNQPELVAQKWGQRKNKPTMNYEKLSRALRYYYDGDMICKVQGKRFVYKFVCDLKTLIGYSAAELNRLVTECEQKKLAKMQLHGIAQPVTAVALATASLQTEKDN
Procedure, shortened: as §1

[4] = target: T4, ERG (Homo sapiens, UniProt P11308 1-479); details: protein: recombinant; tags: N-terminal GST; dsDNA, one strand shown
T4 sequence: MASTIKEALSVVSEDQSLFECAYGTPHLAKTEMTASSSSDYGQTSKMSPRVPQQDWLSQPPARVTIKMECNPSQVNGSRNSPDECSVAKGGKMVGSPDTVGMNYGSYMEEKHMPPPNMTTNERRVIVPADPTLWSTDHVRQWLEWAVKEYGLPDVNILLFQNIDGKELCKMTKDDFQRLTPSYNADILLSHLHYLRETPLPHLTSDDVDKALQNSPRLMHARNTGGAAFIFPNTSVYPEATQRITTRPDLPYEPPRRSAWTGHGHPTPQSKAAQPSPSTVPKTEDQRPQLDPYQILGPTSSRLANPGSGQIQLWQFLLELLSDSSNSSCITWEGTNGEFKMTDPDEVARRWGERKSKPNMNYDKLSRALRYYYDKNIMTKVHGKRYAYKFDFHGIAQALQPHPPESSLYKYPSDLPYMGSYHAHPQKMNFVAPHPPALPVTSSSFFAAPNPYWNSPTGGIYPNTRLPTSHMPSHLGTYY
Procedure, shortened: as §1

[5] = target: ELF1 (Homo sapiens, UniProt P32519 1-619); details: protein: recombinant; tags: N-terminal GST; dsDNA, one strand shown
Procedure, shortened: as §1

[6] = target: T5, EHF (Homo sapiens, UniProt Q9NZC4 1-300); details: protein: recombinant; tags: N-terminal GST; dsDNA, one strand shown
T5 sequence: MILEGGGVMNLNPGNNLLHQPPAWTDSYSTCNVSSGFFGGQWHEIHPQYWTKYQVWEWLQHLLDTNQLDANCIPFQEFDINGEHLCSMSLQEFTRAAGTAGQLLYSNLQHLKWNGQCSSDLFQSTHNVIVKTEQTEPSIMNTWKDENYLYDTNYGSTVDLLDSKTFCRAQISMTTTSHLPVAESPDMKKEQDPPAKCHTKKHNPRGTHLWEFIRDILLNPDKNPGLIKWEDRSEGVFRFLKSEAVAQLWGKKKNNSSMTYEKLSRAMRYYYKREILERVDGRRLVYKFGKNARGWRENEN
Procedure, shortened: as §1

[7] = target: SPI1 (Homo sapiens, UniProt P17947 1-270); details: protein: recombinant; tags: N-terminal GST; dsDNA, one strand shown
Procedure, shortened: as §1

[8] = target: SPIB (Homo sapiens, UniProt Q01892 1-262); details: protein: recombinant; tags: N-terminal GST; dsDNA, one strand shown
Procedure, shortened: as §1

[9] = target: T6, ELK3 (Homo sapiens, UniProt P41970 1-407); details: protein: recombinant; tags: N-terminal GST; dsDNA, one strand shown
T6 sequence: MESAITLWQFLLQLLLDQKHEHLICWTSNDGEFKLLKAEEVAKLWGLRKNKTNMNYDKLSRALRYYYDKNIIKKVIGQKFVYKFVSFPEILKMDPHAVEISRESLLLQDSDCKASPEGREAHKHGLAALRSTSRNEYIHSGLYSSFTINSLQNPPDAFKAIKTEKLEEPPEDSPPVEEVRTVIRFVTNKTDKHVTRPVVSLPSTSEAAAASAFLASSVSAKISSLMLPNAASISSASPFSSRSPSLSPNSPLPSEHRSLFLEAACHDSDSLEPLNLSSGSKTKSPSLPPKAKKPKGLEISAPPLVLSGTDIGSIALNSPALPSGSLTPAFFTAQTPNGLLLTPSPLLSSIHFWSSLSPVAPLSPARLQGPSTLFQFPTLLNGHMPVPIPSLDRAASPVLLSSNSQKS
Procedure, shortened: as §1

[10] = target: T7, FEV (Homo sapiens, UniProt Q99581 1-238); details: protein: recombinant; tags: N-terminal GST; dsDNA, one strand shown
T7 sequence: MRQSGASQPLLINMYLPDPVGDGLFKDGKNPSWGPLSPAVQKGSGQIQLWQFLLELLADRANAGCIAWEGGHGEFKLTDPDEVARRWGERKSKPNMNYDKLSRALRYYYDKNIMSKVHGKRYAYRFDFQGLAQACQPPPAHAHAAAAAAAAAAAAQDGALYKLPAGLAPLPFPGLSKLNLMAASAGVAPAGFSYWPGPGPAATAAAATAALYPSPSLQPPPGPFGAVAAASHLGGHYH
Procedure, shortened: as §1

[11] = target: ETV5 (Homo sapiens, UniProt P41161 1-510); details: protein: recombinant; tags: N-terminal GST; dsDNA, one strand shown
Procedure, shortened: as §1

[12] = target: HSF1 (Homo sapiens, UniProt Q00613 1-529); details: protein: recombinant; tags: N-terminal GST; chain copies: 3; dsDNA, one strand shown
Procedure, shortened: as §1

[13] = target: T8, SPIC (Homo sapiens, UniProt Q8N5J4 1-248); details: protein: recombinant; tags: N-terminal GST; dsDNA, one strand shown
T8 sequence: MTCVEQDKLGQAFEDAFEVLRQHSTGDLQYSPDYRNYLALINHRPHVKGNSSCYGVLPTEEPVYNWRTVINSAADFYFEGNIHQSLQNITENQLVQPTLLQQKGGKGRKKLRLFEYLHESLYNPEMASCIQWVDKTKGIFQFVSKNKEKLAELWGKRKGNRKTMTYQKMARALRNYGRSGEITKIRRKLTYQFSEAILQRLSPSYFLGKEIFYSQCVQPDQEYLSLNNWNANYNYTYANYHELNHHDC
Procedure, shortened: as §1

[14] = target: ELF4 (Homo sapiens, UniProt Q99607 1-663); details: protein: recombinant; tags: N-terminal GST; dsDNA, one strand shown
Procedure, shortened: as §1

[15] = target: T9, ELK4 (Homo sapiens, UniProt P28324-2 1-405); details: protein: recombinant; tags: N-terminal GST; dsDNA, one strand shown
T9 sequence: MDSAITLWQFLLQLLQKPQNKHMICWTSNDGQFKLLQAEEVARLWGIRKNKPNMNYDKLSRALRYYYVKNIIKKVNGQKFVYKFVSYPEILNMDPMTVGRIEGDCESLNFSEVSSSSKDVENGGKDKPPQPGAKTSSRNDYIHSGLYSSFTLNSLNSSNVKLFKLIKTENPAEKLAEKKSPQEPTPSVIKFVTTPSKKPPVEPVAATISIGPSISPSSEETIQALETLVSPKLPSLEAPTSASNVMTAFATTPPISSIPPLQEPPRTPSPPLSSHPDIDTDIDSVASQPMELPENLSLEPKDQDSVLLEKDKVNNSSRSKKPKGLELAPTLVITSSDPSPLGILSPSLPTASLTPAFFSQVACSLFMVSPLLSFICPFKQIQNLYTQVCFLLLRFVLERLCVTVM
Procedure, shortened: as §1

[16] = target: T10, ETV2 (Homo sapiens, UniProt O00321 1-342); details: protein: recombinant; tags: N-terminal GST; dsDNA, one strand shown
T10 sequence: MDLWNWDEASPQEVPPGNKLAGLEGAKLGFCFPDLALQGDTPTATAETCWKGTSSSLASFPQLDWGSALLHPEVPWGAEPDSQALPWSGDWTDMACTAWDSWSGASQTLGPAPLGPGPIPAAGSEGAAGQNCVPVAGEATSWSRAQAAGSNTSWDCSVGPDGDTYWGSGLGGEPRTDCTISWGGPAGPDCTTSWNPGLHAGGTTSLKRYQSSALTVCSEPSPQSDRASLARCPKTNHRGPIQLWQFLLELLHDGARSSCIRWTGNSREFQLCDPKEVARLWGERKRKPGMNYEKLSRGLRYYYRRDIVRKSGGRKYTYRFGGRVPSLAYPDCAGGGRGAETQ
Procedure, shortened: as §1

[17] = target: T11, ELF3 (Homo sapiens, UniProt P78545 1-371); details: protein: recombinant; tags: N-terminal GST; dsDNA, one strand shown
T11 sequence: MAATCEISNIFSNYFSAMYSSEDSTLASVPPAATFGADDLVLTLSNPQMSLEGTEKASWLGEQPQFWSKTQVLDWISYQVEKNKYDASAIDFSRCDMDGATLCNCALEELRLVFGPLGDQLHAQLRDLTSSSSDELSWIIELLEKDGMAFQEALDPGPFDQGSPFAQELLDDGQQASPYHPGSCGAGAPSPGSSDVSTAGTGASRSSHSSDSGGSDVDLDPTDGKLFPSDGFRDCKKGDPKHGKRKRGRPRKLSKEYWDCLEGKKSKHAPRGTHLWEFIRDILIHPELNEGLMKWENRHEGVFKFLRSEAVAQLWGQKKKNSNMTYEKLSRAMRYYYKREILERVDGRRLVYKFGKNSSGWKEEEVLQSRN
Procedure, shortened: as §1

[18] = target: CRX (Homo sapiens, UniProt O43186 1-299); details: protein: recombinant; tags: N-terminal GST; dsDNA, one strand shown
Procedure, shortened: as §1

[19] = target: ETV1 (Homo sapiens, UniProt P50549 1-477); details: protein: recombinant; tags: N-terminal GST; dsDNA, one strand shown
Procedure, shortened: as §1

Sequence of ETV1 (P50549 whole entry): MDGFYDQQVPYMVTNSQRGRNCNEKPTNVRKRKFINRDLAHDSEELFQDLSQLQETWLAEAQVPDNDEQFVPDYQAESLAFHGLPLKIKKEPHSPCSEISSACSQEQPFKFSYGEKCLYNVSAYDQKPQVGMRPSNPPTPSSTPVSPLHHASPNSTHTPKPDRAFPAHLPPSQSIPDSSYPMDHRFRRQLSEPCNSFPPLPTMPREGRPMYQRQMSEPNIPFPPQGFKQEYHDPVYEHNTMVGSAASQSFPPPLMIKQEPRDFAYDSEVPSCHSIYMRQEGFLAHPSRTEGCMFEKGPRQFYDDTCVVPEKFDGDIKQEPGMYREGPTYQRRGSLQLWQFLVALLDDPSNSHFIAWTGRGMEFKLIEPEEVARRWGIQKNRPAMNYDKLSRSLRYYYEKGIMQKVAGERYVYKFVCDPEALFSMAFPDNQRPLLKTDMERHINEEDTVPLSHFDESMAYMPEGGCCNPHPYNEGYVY
Sequence of ELF4 (Q99607 whole entry): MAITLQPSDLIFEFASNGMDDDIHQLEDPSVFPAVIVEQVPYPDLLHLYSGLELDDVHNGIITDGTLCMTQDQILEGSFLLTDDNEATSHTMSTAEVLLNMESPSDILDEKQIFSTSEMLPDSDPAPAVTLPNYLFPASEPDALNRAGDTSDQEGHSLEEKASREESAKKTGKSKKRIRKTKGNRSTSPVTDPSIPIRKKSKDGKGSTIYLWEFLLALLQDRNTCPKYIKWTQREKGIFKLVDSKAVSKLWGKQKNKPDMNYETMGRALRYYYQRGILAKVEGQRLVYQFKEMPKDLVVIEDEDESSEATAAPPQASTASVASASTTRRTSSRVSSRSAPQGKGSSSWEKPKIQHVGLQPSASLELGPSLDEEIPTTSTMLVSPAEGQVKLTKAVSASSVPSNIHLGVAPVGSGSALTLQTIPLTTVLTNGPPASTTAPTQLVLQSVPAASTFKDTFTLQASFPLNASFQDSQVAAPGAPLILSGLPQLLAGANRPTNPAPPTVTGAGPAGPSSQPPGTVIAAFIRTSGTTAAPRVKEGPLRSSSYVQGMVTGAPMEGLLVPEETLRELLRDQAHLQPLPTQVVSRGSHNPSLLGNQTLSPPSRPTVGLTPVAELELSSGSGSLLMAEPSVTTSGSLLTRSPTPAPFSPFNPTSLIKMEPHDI
Sequence of ELF1 (P32519 whole entry): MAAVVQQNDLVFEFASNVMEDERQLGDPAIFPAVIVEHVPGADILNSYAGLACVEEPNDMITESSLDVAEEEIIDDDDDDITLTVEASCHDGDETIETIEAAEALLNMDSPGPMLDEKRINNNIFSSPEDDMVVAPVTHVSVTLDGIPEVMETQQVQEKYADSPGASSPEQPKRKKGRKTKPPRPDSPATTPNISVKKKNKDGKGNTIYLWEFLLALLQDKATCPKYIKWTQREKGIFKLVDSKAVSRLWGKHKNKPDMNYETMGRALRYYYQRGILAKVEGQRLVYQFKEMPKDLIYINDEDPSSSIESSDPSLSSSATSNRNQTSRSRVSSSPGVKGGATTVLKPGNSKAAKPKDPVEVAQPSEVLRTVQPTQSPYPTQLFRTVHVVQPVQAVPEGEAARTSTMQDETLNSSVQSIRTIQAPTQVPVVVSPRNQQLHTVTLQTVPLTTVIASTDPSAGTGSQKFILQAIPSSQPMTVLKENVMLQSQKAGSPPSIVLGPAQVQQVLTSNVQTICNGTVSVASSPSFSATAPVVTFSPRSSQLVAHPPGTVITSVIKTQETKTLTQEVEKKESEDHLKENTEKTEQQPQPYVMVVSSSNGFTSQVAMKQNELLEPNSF
Sequence of SPIB (Q01892 whole entry): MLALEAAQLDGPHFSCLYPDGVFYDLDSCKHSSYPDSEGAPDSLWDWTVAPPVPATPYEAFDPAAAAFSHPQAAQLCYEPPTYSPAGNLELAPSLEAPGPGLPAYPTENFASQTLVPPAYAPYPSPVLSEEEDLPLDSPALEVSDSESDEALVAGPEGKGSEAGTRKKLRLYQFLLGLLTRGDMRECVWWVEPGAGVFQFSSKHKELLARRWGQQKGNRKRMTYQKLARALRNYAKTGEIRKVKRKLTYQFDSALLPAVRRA
Sequence of HSF1 (Q00613 whole entry): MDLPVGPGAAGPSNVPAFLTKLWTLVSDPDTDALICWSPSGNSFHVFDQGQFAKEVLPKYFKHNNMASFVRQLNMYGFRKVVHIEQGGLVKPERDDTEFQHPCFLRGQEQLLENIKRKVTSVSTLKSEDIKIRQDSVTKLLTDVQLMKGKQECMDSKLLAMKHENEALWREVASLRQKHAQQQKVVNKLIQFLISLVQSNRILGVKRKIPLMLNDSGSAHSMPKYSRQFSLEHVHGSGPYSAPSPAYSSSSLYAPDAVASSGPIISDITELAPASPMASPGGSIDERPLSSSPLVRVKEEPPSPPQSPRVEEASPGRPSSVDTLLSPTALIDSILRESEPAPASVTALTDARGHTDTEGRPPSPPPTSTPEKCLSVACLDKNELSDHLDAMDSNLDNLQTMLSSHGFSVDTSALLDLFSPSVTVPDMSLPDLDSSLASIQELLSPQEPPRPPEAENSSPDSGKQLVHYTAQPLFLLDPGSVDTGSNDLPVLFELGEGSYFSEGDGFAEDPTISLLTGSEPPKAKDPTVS
Sequence of CRX (O43186 whole entry): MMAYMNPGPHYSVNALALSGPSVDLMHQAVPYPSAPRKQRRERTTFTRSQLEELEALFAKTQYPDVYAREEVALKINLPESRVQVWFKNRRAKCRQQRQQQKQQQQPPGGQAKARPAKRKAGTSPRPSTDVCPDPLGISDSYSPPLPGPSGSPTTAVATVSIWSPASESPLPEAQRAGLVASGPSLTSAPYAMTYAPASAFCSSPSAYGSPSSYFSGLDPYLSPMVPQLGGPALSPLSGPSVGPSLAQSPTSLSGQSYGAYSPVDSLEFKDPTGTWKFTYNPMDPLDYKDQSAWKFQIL
Sequence of ETV5 (P41161 whole entry): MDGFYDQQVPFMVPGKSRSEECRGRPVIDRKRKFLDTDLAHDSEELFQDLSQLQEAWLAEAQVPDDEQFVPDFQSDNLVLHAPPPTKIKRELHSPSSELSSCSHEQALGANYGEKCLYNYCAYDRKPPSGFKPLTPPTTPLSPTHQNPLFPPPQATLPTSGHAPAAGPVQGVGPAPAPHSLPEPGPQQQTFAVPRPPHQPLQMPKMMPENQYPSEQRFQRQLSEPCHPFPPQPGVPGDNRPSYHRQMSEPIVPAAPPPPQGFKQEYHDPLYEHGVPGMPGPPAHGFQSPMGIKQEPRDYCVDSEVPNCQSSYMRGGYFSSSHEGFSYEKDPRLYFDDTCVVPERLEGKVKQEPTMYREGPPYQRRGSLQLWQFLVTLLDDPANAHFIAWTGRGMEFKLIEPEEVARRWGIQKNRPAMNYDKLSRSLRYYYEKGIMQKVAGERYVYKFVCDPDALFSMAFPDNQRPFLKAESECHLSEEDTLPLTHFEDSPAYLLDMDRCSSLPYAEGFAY

Sequence: CCTATT
- binding signal [1]: 1.47 fold enrichment (6-mer frequency, TF over GST control)
- binding signal [2]: 1.55 fold enrichment (6-mer frequency, TF over GST control)
- binding signal [3]: 1.49 fold enrichment (6-mer frequency, TF over GST control)
- binding signal [4]: 1.53 fold enrichment (6-mer frequency, TF over GST control)
- binding signal [5]: 1.56 fold enrichment (6-mer frequency, TF over GST control)
- binding signal [6]: 1.64 fold enrichment (6-mer frequency, TF over GST control)
- binding signal [7]: 1.55 fold enrichment (6-mer frequency, TF over GST control)
- binding signal [8]: 1.44 fold enrichment (6-mer frequency, TF over GST control)
- binding signal [9]: 1.4 fold enrichment (6-mer frequency, TF over GST control)
- binding signal [10]: 1.39 fold enrichment (6-mer frequency, TF over GST control)
- binding signal [11]: 1.51 fold enrichment (6-mer frequency, TF over GST control)
- binding signal [12]: 1.43 fold enrichment (6-mer frequency, TF over GST control)
- binding signal [13]: 1.46 fold enrichment (6-mer frequency, TF over GST control)
- binding signal [14]: 1.44 fold enrichment (6-mer frequency, TF over GST control)
- binding signal [15]: 1.37 fold enrichment (6-mer frequency, TF over GST control)
- binding signal [16]: 1.46 fold enrichment (6-mer frequency, TF over GST control)
- binding signal [17]: 1.54 fold enrichment (6-mer frequency, TF over GST control)
- binding signal [18]: 1.67 fold enrichment (6-mer frequency, TF over GST control)
- binding signal [19]: 1.55 fold enrichment (6-mer frequency, TF over GST control)
